Data on ten molecules can be found in PubChem BioAssay (NCI).

What all share (test): NCI-60 one-dose screen, 48 h (100 = growth as untreated, 0 = no growth, -100 = all killed)
Test [1] has as its system SK-MEL-2 melanoma. As to conditions: 10 µM unless noted.
In test [2] the test system is SN12C renal. As to conditions: 10 µM unless noted.
In test [3] the test system is UO-31 renal. The conditions noted are these: 10 µM unless noted.
Test [4] has as its system TK-10 renal. The conditions noted are these: 10 µM unless noted.
Test [5] has as its system ACHN renal. As to conditions: 10 µM unless noted.
Test [6] deals with CAKI-1 renal. As to conditions: 10 µM unless noted.
Test [7] deals with A498 renal. As to conditions: 10 µM unless noted.
Test [8] relates to CCRF-CEM leukemia. The conditions noted are these: 10 µM unless noted.
Test [9] relates to SR leukemia. As to conditions: 10 µM unless noted.
The test system of test [10] is RPMI-8226 leukemia. The conditions noted are these: 10 µM unless noted.
In test [11] the test system is OVCAR-8 ovarian. As to conditions: 10 µM unless noted.
The subject of test [12] is OVCAR-5 ovarian. As to conditions: 10 µM unless noted.
For test [13], the system named is OVCAR-4 ovarian. As to conditions: 10 µM unless noted.
In test [14] the test system is SK-OV-3 ovarian. The conditions noted are these: 10 µM unless noted.
The test system of test [15] is IGROV1 ovarian. As to conditions: 10 µM unless noted.
In test [16] the test system is OVCAR-3 ovarian. As to conditions: 10 µM unless noted.
The subject of test [17] is HS 578T breast. The conditions noted are these: 10 µM.
For test [18], the system named is NCI/ADR-RES ovarian. As to conditions: 10 µM unless noted.
Test [19] has as its system MOLT-4 leukemia. As to conditions: 10 µM unless noted.

SMILES strings stand for the structures. The panel holds about 83,000 compounds, 20% with a hit somewhere; the sample as a whole holds those more often.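 Method: cells in 96-well plates; compound added at one concentration; 48 h incubation; percent growth measured; values under 10 scored active.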 Unmarked numbers belong to inactive results. Activity calls are given as the source filed them.

Turning to `O=C(/C=C/c1ccccc1)C(Br)C(Br)c1ccccc1` (stereo unspecified), the growth is 40.9% in [1]; 41.4% in test [2]; -88.1% (active) in test [3]; -31.1% (active) in test [4]; -65.9% (active) in test [5]; -44.4% (active) in test [6]. The growth is 85.1% in [7]; -41.4% (active) in test [8]; -28% (active) in test [9]; -42.2% (active) in test [10]; -20.7% (active) in test [11]; 38.3% in test [12]. The growth was 13% in [13]; 86.1% in test [14]; -45.5% (active) in test [15]; -31.1% (active) in test [16]; 100% in test [17]; 39.7% in test [18].

As to `COS(=O)(=O)CCN(CCOS(C)(=O)=O)S(C)(=O)=O`, the growth is 78.9% in test [1]; 98.1% in test [2]; 86.7% in test [3]; 96.7% in test [4]; 92.9% in test [5]; 96.8% in [6]. Also, the growth in [7] was 115%; in [19] it was 90.5%; in [9] it was 95.5%; in test [10], 99.8%; in test [11] it was 94.9%; in test [12], 101%. For the same molecule, the growth in test [13] is 107%; in test [14] it was 104%; in test [15], 105%; in test [16], 105%; in test [18], 105%.

With `Cc1cc(C)cc(CCCCCCCCCCCCCCCCCC(=O)O)c1`, the growth is 150% in [1]; 106% in test [2]; 89% in test [3]; 116% in test [4]; 98.9% in test [5]; 100% in test [6]. Further, the growth is 106% in [7]; 98.3% in test [19]; 107% in test [9]; 99.4% in [10]; 103% in [11]; 103% in test [12]. Besides, the growth was 105% in [13], 105% in [14], 108% in [15] and 102% in [16].

For `CCOC(=O)c1c(NC(=O)c2ccccc2)sc2c(O)c(CN(CC)CC)ccc12`, the growth in [1] is 7.87% (active); in [2] it was 24.3%; in test [3] it was 37.5%; in test [4] it was 19.8%; in test [5], 29.5%; in [6], 1.51% (active). Further, the growth in test [7] was -22.7% (active); in test [8], 5.79% (active); in test [19] it was 14%; in test [9] it was 9.72% (active); in test [10], 18.2%; in test [11], 2.1% (active). Further, the growth is 42.8% in test [13]; -14.8% (active) in test [14]; 22.4% in test [15]; -61.6% (active) in [16]; 26.9% in test [17].

In the case of `NC(=S)N/N=C(/c1cccs1)C1CC1`, the growth was 160% in [1]; 82.6% in test [2]; 76.2% in [3]; 124% in [4]; 83.9% in test [5]; 98.8% in test [6]. Also, the growth in [7] is 106%; in test [9] it was 120%; in [10], 63.2%; in [11], 67.7%; in test [12] it was 90.9%; in [13], 82.8%. Also, the growth in [14] was 103%; in test [15], 53.5%.

Consider `COc1cc2c(cc1OC)C(=O)C(Br)CC2` (stereo unspecified), for which the growth in [1] was 81.6%; in test [2], 44.4%; in test [3], 39.4%; in test [4], 53.7%; in [5], 42.1%; in test [6], 10.4%. Further, the growth was 73.6% in test [7]; 3.35% (active) in test [8]; 13.3% in test [19]; 19.8% in test [9]; 20.6% in test [10]; 33% in test [11]. Further, the growth in [13] was 52.7%; in test [14], 83.2%; in test [15], 41.7%; in test [16] it was 38.9%; in [17], 88.8%.

As to `O=[N+]([O-])c1cccc([I+]c2ccccc2)c1`, the growth in test [1] was 76.1%; in [2], 52.4%; in [3] it was 43.6%; in test [4], 67.5%; in [5], 63.3%; in test [6], 46%. Further, the growth in test [7] is 40.5%; in test [8], 15.8%; in [19], 12.6%; in test [9], 16.6%; in test [10] it was 27.9%; in test [11], 35%. Also, the growth in [13] is 58.4%; in test [14], 54.9%; in test [15] it was 31.5%; in test [16] it was 58.7%; in test [17], 49.6%; in [18] it was 77.5%.

Consider `CCC(=O)NC(O)C(Cl)(Cl)C(C)Cl` (stereo unspecified), for which the growth was 106% in test [1]; 98.8% in test [2]; 91.5% in test [3]; 112% in test [4]; 100% in test [5]; 99.4% in [6]. Moreover, the growth in test [7] was 107%; in test [19] it was 108%; in [9] it was 105%; in test [10], 105%; in [11] it was 98.1%; in [13], 109%. For the same molecule, the growth is 107% in test [14], 99.6% in [15] and 96.3% in test [18].

On to `CC(C)COC(=O)NC(C)(C)C`, for which the growth in test [1] was 93.1%; in test [2] it was 110%; in test [3] it was 95.6%; in test [4], 104%; in test [5] it was 104%; in [6], 96.4%. The growth in test [7] was 120%; in [19] it was 85.4%; in test [9], 91.5%; in test [10] it was 103%; in test [11], 103%; in test [13] it was 106%. For the same molecule, the growth in [14] was 103%; in test [15] it was 107%; in test [16], 105%; in test [18] it was 106%.

As to `CC1=C(C(=O)Nc2ccc(F)cc2)C(c2ccc(Cl)cc2)C2=C(CC(C)(C)CC2=O)N1` (stereo unspecified), the growth is 97.5% in test [1]; 86.7% in [2]; 64% in test [3]; 113% in [4]; 94.4% in test [5]; 72.7% in [6]. Further, the growth was 54.4% in test [7]; 78.8% in test [8]; 73.1% in test [19]; 70% in [10]; 89.1% in test [11]; 93.5% in test [12]. The growth in test [13] was 77.6%; in test [14], 101%; in [15], 89.6%; in test [16] it was 89.9%; in test [17], 80.4%; in [18], 87.9%.
